Rows were chosen to be rich in hits. Some 12% of all compounds tested hit in one or more screens of this group.
Sm TGR inh – qHTS Assay for the Inhibitors of Schistosoma Mansoni Peroxiredoxins | AID 485364, 2010 | purified TGR, DTNB reduction, TNB absorbance 405 nm | Potency, µM (doses to about 114 µM), for the others: top-dose activity change, negative = inhibition, most hits filed as inhibitors | Schistosoma mansoni thioredoxin glutathione reductase (TGR), Q962Y6 | actives 3% (n = 360,000); note: % is set by controls: 0 for no effect and ±100 for the full control effect; nearly all actives have a fitted effect of over 60% in size
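First, TGR (20 nM dispensed) and NADPH were mixed with compound. Second, a 15 min room-temperature incubation followed. Third, further NADPH and then DTNB were added to start the reaction. Finally, TNB absorbance was monitored kinetically.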
AmpC inh detg – qHTS Inhibitors of AmpC Beta-Lactamase (assay with detergent); AmpC hydrolysis of nitrocefin, absorbance 480 nm, 0.01% Triton; Potency, µM (series often up to 114 µM), for the others: top-dose activity change, negative = inhibition, most hits filed as inhibitors; actives 0.041% (n = 370,000);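 note: 0% = no-compound wells and -100% = no-enzyme wells; nearly all actives have a fitted effect of over 25% in size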
Target sequence (P00811 whole entry, looked up): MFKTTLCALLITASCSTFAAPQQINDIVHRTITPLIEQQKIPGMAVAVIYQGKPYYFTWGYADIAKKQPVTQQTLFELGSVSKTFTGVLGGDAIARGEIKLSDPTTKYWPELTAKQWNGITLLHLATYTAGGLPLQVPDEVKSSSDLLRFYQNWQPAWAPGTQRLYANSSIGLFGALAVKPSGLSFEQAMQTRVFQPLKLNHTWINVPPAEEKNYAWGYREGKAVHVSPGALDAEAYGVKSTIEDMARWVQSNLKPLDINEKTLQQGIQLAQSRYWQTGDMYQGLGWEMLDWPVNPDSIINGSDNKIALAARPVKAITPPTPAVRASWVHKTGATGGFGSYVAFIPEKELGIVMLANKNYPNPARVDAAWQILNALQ
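20 mM phosphate pH 7.0 + 0.01% (detergent screen) or 0.0001% Triton X-100; 5.3 nM AmpC reagent; cpd preinc 15 min RT; nitrocefin (800 uM stock) to start; A480 q20 s × 4 min; Activity was normalised to no-enzyme and no-compound control wells.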
AmpC no deterg – qHTS Inhibitors of AmpC Beta-Lactamase (assay without detergent); AmpC nitrocefin hydrolysis, absorbance 480 nm, 0.0001% Triton; actives 0.52% (n = 330,000); P00811; AID 485341, 2010; Potency, µM (highest dose often 57.1 µM), inactives show at the highest dose activity change, negative = inhibition, usual class: inhibitors;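 note: plate controls were no compound for no effect and no enzyme for full effect; nearly all actives have a fitted effect of over 20% in size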
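20 mM phosphate pH 7.0 + 0.01% (detergent screen) or 0.0001% Triton X-100; 5.3 nM AmpC reagent; cpd preinc 15 min RT; nitrocefin (800 uM stock) to start; A480 q20 s × 4 min; Activity was normalised to no-enzyme and no-compound control wells.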
Pf growth 48h – Primary qHTS for delayed death inhibitors of the malarial parasite plastid, 48 hour incubation | P. falciparum luciferase growth in erythrocytes, 48 h | Potency, µM (doses to about 28.7 µM), without a hit: at the top dose activity change, negative = inhibition, most hits filed as inhibitors | actives 5.9% (n = 310,000) | AID 504832, 2011; note: % is set by controls: 0 for no effect and ±100 for the full control effect
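Luminescence readout; reporter = integrated firefly luciferase in P. falciparum. RBC culture at 2% hematocrit, 0.1% parasitemia final, 37 C/5% CO2; decreased signal taken as growth inhibition.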
Pf growth 96h – Primary qHTS for delayed death inhibitors of the malarial parasite plastid, 96 hour incubation; P. falciparum luciferase reporter growth, 96 h; Potency, µM (top dose mostly 28.7 µM), inactives show top-dose activity change, negative = inhibition, usual class: inhibitors; actives 6.9% (n = 320,000); AID 504834, 2011; note: % is set by controls: 0 for no effect and ±100 for the full control effect
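Parasite growth measured via integrated firefly luciferase reporter in P. falciparum. Infected erythrocytes at 2% hematocrit, 0.05% parasitemia final were treated 96 hours at 37 C under 5% CO2, and luminescence was read.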
SARS PLpro yeast – qHTS of Yeast-based Assay for SARS-CoV PLP | actives 0.19% (n = 330,000) | Potency, µM (doses to about 32.9 µM), for inactives: at the highest dose activity, positive = growth rescue, hits mostly activators | S. cerevisiae expressing SARS-CoV PLpro, growth rescue; calls by dose curve; note: 0% is about no effect; nearly all actives have a fitted effect of over 55% in size
* marks the source's active call; other numbers are inactive results; ? = inconclusive; . = no result shown; [ ] = remark or other dose. Unless noted, calls come from the whole dose curve; as a rule, active = well fitted curve in the direction sought with a large enough effect; inconclusive = small, poorly fitted or top-dose-only effect, or another doubt; inactive = no such curve, though single readings can be large; an effect the other way counts as inactive or inconclusive. Potency is the fitted concentration of half-maximal effect.

SMILES | Sm TGR inh | AmpC inh detg | AmpC no deterg | Pf growth 48h | Pf growth 96h | SARS PLpro yeast
COCCn1c(SCC(=O)N2CCCc3ccccc32)nnc1-c1ccoc1C | 40µM* | ? | -1% | -19% | ? | 8%
O=c1c2[nH]c3ccc(F)cc3c2ncn1CCN1CCN(Cc2ccccc2)CC1 | -7% | ? | 0.32µM* | 13% | ? | -2%
O=c1[nH]c(Nc2ccccc2)cc2ccccc12 | 16µM* | -15% | -19% | ? | 1% | -33%
CCOC(=O)c1[nH]c2ccc(F)cc2c1NC(=O)C(C)N1CCc2cc(OC)c(OC)cc2C1 (centres undefined) | -27% | 3% | 79% | 15µM* | ? | 1%
Cc1ccc(Cn2c(C)c(CNCc3ccccc3F)c(C(=O)O)c2C)cc1 | -7% | 20% | . | . | . | .
CCN(CC)C(=O)C1CCCN(C/C=C/c2ccccc2)C1 (centres undefined) | 1% | 0% | 0.28µM* | 4% | ? | -1%
CCCCCCSC1=C(C#N)C(c2ccc(C)o2)CC(=O)N1 (centres undefined) | 45µM* | 2% | -17% | 3% | -5% | -3%
C=CCN(c1ccccc1)S(=O)(=O)c1cccc(C(=O)NCC(c2ccccc2OC)N2CCCC2)c1 (centres undefined) | 2% | -11% | 53% | ? | ? | 1%
CCOC(=O)N1CCc2c(sc(NCc3cccc(F)c3)c2C(=O)Nc2ccc(OC)cc2OC)C1 | -15% | -2% | . | . | . | .
CCCC(=O)C1=C(O)C(C(=O)OC)C(C)(C)CC1=Nc1ccc(C)cc1 (centres undefined) | 14% | 5% | 68% | 5.2µM* | 19% | -2%
COc1ccccc1NC(=O)c1cccc(S(=O)(=O)N2CCN(Cc3ccccc3)CC2)c1 | -2% | ? | 4% | ? | 12µM* | 1%
COc1ccc2oc(-c3ccc(NC(=O)c4ccc(N5CCOCC5)c([N+](=O)[O-])c4)cc3)nc2c1 | 2% | -14% | -13% | 2.3µM* | ? | 12%
COc1ccc(CN2CCn3ncc(C(=O)Nc4cc(C)cc(C)c4)c3C2=O)cc1 | 0% | -13% | 0% | ? | ? | 0%
Cc1nn(Cc2noc(C(=O)NCc3cccc(F)c3)n2)c(C)c1Br | 6% | -2% | . | . | . | .
O=C(Cc1nc2ccccc2s1)c1ccc(O)cc1O | ? | 0% | -23% | ? | 51% | -8%
O=C(OC1CCOC1=O)c1ccccc1C(=O)c1ccc(Cl)c([N+](=O)[O-])c1 (centres undefined) | 25µM* | -7% | -29% | ? | -41% | -3%
O=C(Cn1cnc2sc(-c3ccccc3)cc2c1=O)NCc1ccco1 | 13µM* | -6% | -30% | 8% | . | 0%
CCn1cc([N+](=O)[O-])c(C(=O)N2N=C(c3ccc4ccccc4c3)CC2c2ccccc2O)n1 (centres undefined) | -1% | -14% | -2% | 8.3µM* | ? | 3%
Cc1ccc(N(C(=O)Cc2cccs2)C(C(=O)NC2CCCC2)c2ccncc2)cc1 (centres undefined) | 21% | -1% | -2% | ? | 0.93µM* | 0%
COCCCNc1nc2nonc2nc1N1CCC(C(C)N2CCOCC2)CC1 (centres undefined) | 23% | -1% | 25% | -3% | 110% | 1%
CCC(C)Nc1nc2c(c(=O)n(C)c(=O)n2C)n1Cc1ccc(Cl)cc1 (centres undefined) | 0% | 4% | 32% | ? | 6.6µM* | 5%
O=C1CC(c2ccc3c(c2)OCO3)CN1 (centres undefined) | -1% | ? | -33% | 23% | ? | -2%
Cc1ccc(CNC(=O)CCc2c(C)nn(-c3ccc(N4CCCCC4)nn3)c2C)cc1 | 29% | 25% | . | . | . | .
CC(=O)Nc1ccc(SCC(=O)OCC(=O)NC(=O)NCc2ccco2)cc1 | -2% | -6% | -15% | -3% | 9.3µM* | 6%
CCOC(=O)c1c(C)c(-c2ccccc2)n(CC(=O)Nc2cccc(F)c2)c1C | -9% | -1% | . | . | . | .
SMILES | Sm TGR inh | AmpC inh detg | AmpC no deterg | Pf growth 48h | Pf growth 96h | SARS PLpro yeast
CCc1ccc(NC(=O)Cn2c(=O)n(CCCCC(=O)NCCc3ccccc3)c(=O)c3ccccc32)cc1 | 3% | 28% | . | . | . | .
CN(C)S(=O)(=O)c1cccc(NC(=O)CC23CC4CC(CC(C4)C2)C3)c1 | 3% | 6% | -10% | 15µM* | ? | 5%
COCC(=O)Nc1cc(=O)n(C)c(=O)n1C | -3% | -14% | -7% | 12% | 25% | 2%
CCN1CCN(CCNC(=O)c2ccc(CS(=O)c3ccc(Br)cc3)o2)CC1 (centres undefined) | -21% | -5% | -31% | 5% | -92% | 0%
COc1ccc(Cc2n[nH]c(=S)n2N)cc1OC | . | -2% | -26% | 7% | ? | 0%
CCCC(O)c1nc2ccccc2n1CCCCOc1ccc(OC)cc1 (centres undefined) | -3% | 3% | . | . | . | .
CCn1c(CCCNC(=O)c2ccco2)nc2ccccc21 | 3% | ? | -26% | -25% | 13% | -2%
Cc1nn(C(C)C)c(C)c1CN1CCC(C(=O)Nc2cccc(-c3cccc(F)c3)c2)CC1 | 0% | -5% | 168% | ? | -17% | -6%
COc1ccccc1N(C)S(=O)(=O)c1ccc(C(=O)Nc2nc(C)c(C(C)=O)s2)cc1 | -1% | 4% | -20% | 12µM* | ? | 0%
O=C(CSc1nc2nn(-c3ccccc3)c(=O)c-2c2n1CCCCC2)NCCCc1ccccc1 | -2% | ? | 92% | 9.3µM* | ? | 0%
CCC(=O)NC(c1ccc(C)cc1)c1cc([N+](=O)[O-])c2cccnc2c1O (centres undefined) | -29% | -12% | -24% | ? | 20% | 3.2µM*
CC(=O)Oc1c(C)c(C)c2c(c1C)CCC(C)(CCCC(C)CCCC(C)CCCC(C)C)O2 (centres undefined) | -12% | ? | -22% | 0% | 110% | .
Cc1ccc(-c2nnc(Nc3ccc(CC(N)=O)cc3)c3ccccc23)cc1S(=O)(=O)NCC1CCCO1 (centres undefined) | 0% | 2% | 96% | 0.83µM* | ? | 0%
CCc1ccc(OCC(=O)NNC(=S)NC(=O)C2CCCCC2)c(Br)c1 | -5% | 1% | -24% | 25% | 9% | -14%
COC(=O)c1sccc1S(=O)(=O)N(CC(=O)NCc1ccc(C)cc1)c1ccc(C)c(C)c1 | 0% | 0% | . | . | . | .
CCOc1ccccc1C(=O)Nc1c(C(=O)Nc2ccc(F)cc2)oc2ccccc12 | -4% | 4% | . | . | . | .
NC(=O)c1nsc(C(=O)N(c2ccccc2)C(C(=O)NCc2ccc(F)cc2)c2ccc(O)cc2)c1N (centres undefined) | 5% | -4% | -42% | ? | -6% | 1%
COc1cc(-c2noc(C)c2C(=O)NCCCn2ccnc2)cc(OC)c1OC | . | . | -11% | . | . | -8%
CCOC(=O)C(C)n1cnc2c(nnn2-c2ccc(C)cc2)c1=O (centres undefined) | 8% | ? | -10% | . | 7.4µM* | 13%
CCOC(=O)N1CCN(c2c(N3CCN(C(=O)OCC)CC3)c(=O)c2=O)CC1 | 4% | 9% | 75% | 8% | 4% | 0%
CCCCn1nc(C(=O)Nc2c(C)n(C)n(-c3ccccc3)c2=O)c2ccccc2c1=O | -11% | -18% | -13% | ? | 15µM* | 3%

Source: PubChem
